Measured values as given in ChEMBL document CHEMBL3988442, “University of Dundee, Small-Polar-MMV Screening Library” (2021).
For some of these results: Potency and affinity values are given separately.

Legend:
Design in all cases: scale not given: direction of the effect not stated beside the values
[1] = biological target: Protein translocase subunit SecA (Escherichia coli (strain K12)) (UniProt P10408); assay: Assay to Identify E. coli SecA ATPase Inhibitors; type: functional; conditions: 30 µM
Protein translocase subunit SecA (Escherichia coli (strain K12)), sequence (P10408 whole entry): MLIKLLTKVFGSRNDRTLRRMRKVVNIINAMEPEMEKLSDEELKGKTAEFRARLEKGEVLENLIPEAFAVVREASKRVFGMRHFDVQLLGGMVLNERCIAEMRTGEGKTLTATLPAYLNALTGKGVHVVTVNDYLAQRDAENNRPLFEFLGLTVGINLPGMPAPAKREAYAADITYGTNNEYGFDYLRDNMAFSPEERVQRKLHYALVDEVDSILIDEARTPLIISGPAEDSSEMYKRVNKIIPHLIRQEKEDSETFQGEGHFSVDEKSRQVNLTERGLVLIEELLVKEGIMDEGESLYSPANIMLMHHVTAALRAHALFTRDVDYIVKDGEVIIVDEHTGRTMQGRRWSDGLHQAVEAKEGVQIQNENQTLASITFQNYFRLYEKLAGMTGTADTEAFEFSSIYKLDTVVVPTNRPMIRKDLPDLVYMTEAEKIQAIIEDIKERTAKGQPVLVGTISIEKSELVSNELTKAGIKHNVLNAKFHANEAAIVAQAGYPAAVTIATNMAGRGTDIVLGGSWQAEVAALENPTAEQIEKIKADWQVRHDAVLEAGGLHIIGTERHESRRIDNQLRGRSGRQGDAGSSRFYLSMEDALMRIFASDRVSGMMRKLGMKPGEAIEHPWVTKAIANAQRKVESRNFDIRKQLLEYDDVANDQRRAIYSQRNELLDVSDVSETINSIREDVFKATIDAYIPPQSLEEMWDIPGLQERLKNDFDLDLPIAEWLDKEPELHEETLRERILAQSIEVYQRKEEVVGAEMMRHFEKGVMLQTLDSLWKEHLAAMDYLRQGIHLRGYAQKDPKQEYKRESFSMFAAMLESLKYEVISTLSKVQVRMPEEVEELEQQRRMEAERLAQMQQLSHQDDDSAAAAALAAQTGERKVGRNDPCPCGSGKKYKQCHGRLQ

[2] = biological target: T1, Ubiquitin-activating enzyme e1, putative (Leishmania donovani (strain BPK282A1)) (UniProt E9BSI1); assay: Leishmania donovani Ubiquitin Activating Enzyme (LdE1); type: functional; conditions: 30 µM
T1 sequence (whole entry): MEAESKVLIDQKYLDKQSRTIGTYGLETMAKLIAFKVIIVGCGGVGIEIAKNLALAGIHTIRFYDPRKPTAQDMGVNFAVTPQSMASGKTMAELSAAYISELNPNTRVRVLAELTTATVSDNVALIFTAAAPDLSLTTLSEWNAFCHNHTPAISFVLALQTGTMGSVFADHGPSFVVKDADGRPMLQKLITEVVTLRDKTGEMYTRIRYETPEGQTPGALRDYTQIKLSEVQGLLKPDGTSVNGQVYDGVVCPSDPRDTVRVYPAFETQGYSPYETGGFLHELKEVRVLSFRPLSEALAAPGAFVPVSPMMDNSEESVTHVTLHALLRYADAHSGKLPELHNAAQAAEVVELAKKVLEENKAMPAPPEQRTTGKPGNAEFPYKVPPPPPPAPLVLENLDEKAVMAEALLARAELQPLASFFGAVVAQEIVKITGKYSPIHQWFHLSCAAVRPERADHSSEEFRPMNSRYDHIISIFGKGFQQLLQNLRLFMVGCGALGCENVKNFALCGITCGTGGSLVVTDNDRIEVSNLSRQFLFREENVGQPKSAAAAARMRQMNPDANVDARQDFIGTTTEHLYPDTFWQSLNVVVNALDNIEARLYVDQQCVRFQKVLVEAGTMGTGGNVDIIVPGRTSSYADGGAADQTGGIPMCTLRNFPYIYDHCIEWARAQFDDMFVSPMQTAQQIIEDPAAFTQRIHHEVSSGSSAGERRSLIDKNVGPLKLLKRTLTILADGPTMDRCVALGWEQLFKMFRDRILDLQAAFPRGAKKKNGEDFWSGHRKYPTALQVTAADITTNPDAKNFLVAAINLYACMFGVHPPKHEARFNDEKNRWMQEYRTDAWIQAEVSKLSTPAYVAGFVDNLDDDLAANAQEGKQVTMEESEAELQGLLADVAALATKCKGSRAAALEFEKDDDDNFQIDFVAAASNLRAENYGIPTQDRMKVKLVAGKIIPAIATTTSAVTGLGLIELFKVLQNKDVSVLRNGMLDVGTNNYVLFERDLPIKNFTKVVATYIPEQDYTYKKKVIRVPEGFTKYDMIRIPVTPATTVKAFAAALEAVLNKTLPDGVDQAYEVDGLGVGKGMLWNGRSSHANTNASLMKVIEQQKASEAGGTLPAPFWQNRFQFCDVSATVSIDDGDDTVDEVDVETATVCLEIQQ

[3] = biological target: AMP-activated protein kinase, AMPK (Homo sapiens) (UniProt P54646+O43741+P54619+Q9UGJ0+Q9Y478+Q13131+Q9UGI9); assay: AMP-dependent Kinase enzyme assay. An in vitro enzyme assay that detects ADP turnover that is directly proportional to AMPK activity. This uses naive AMPK that is activated during the assay with MK-8722; type: functional; conditions: 30 µM
[4] = biological target: Sialic acid-binding Ig-like lectin 9 (Homo sapiens) (UniProt Q9Y336); assay: Hs-Siglec9 ALPHAscreen SOP 20170721; conditions: 10 µM
Sialic acid-binding Ig-like lectin 9 (Homo sapiens), sequence (Q9Y336 whole entry): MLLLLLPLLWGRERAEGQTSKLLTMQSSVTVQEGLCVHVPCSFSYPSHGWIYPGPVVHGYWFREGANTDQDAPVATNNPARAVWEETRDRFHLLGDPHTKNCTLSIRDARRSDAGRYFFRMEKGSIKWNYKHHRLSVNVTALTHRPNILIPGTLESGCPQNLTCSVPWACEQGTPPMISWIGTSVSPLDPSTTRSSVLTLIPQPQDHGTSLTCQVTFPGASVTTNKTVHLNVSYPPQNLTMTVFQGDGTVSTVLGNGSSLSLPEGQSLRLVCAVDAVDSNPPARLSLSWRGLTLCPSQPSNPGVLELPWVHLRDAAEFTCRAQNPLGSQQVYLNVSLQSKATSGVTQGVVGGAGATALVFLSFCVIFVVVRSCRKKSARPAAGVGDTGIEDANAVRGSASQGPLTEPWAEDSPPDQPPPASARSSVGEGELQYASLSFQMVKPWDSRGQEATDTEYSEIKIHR

Trypanosoma cruzi = assay: Trypanosoma cruzi phosphomannomutase and mannose-1-phosphate guanylyltransferase assay; type: functional; conditions: 10 µM
[5] = biological target: T2, Arginase-2, mitochondrial (Homo sapiens) (UniProt P78540); assay: in vitro enzyme assay to detect the production of urea directly proportional to the activity of Arginase II; type: functional; conditions: 33.3 µM; note: in the data most compounds retested in dose-response had high values
T2 sequence (whole entry): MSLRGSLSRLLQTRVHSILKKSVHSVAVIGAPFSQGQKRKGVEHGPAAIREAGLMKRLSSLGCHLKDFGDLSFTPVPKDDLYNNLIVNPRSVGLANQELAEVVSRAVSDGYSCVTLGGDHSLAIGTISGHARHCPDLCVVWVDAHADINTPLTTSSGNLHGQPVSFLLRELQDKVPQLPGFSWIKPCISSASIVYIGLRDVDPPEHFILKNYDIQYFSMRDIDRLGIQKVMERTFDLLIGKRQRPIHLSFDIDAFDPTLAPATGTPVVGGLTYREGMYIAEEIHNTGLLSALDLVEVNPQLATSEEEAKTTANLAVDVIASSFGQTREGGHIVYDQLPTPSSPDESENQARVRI

[6] = biological target: T3, Proteasome subunit beta (Trypanosoma cruzi) (UniProt O96673); assay: Trypanosoma cruzi proteasome chymotrypsin-like activity (TcProtChymo) assay.; note: in the data most compounds retested in dose-response had high values; type: functional; conditions: 9.37 µM
T3 sequence (whole entry): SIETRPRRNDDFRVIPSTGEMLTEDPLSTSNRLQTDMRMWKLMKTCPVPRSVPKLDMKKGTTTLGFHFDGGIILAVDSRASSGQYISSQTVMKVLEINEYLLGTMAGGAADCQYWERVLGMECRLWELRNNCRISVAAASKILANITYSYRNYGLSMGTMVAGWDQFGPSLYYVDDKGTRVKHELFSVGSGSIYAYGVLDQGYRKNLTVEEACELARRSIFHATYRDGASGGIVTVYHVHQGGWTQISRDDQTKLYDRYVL

Homo sapiens = species on record: Homo sapiens; assay: To identify inhibition of the IFN signalling (Jak-Stat) pathway via expression of an eGFP reporter gene under the control of an IFN-stimulated response element (ISRE) containing MxA promoter.; type: functional; conditions: 30 µM
[7] = biological target: T4, Tyrosyl-tRNA synthetase, putative (Trypanosoma cruzi (strain CL Brener)) (UniProt Q4DSP6); assay: Trypanosoma cruzi tyrosyl tRNA synthetase (TcYRS) _High Tyrosine SOP; type: functional; conditions: 30 µM; note: in the data most compounds retested in dose-response had high values
T4 sequence (whole entry): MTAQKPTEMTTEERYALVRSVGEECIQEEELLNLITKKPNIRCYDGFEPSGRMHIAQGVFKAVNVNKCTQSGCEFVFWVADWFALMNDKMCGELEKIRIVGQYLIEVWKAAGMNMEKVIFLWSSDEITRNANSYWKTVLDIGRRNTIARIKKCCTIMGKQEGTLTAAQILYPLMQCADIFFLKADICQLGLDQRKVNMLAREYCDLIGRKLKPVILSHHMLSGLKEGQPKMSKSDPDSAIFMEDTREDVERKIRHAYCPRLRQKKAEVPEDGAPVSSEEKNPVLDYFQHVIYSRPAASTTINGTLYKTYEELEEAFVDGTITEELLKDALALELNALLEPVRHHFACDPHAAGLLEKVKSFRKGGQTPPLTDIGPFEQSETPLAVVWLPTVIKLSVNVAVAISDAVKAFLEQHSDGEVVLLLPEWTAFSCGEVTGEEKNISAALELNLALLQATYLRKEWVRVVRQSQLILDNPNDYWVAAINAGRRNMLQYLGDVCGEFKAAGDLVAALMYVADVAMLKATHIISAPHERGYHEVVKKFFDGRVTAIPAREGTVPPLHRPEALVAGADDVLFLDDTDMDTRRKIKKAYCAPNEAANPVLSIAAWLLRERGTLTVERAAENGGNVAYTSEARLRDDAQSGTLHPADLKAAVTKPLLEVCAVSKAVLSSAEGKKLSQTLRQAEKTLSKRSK

[8] = biological target: T4, Tyrosyl-tRNA synthetase, putative (Trypanosoma cruzi (strain CL Brener)); assay: Trypanosoma cruzi tyrosyl tRNA synthetase (TcYRS) SOP; type: functional; conditions: 30 µM
[9] = biological target: Chromo domain-containing protein 1 (Saccharomyces cerevisiae (strain ATCC 204508 / S288c) (Baker's yeast)) (UniProt P32657); assay: ScCHD-1 Enzyme Inhibition Assay; type: functional; conditions: 30 µM; note: in the data most compounds retested in dose-response had high values
Chromo domain-containing protein 1 (Saccharomyces cerevisiae (strain ATCC 204508 / S288c) (Baker's yeast)), sequence (P32657 whole entry, the tested form may be a part): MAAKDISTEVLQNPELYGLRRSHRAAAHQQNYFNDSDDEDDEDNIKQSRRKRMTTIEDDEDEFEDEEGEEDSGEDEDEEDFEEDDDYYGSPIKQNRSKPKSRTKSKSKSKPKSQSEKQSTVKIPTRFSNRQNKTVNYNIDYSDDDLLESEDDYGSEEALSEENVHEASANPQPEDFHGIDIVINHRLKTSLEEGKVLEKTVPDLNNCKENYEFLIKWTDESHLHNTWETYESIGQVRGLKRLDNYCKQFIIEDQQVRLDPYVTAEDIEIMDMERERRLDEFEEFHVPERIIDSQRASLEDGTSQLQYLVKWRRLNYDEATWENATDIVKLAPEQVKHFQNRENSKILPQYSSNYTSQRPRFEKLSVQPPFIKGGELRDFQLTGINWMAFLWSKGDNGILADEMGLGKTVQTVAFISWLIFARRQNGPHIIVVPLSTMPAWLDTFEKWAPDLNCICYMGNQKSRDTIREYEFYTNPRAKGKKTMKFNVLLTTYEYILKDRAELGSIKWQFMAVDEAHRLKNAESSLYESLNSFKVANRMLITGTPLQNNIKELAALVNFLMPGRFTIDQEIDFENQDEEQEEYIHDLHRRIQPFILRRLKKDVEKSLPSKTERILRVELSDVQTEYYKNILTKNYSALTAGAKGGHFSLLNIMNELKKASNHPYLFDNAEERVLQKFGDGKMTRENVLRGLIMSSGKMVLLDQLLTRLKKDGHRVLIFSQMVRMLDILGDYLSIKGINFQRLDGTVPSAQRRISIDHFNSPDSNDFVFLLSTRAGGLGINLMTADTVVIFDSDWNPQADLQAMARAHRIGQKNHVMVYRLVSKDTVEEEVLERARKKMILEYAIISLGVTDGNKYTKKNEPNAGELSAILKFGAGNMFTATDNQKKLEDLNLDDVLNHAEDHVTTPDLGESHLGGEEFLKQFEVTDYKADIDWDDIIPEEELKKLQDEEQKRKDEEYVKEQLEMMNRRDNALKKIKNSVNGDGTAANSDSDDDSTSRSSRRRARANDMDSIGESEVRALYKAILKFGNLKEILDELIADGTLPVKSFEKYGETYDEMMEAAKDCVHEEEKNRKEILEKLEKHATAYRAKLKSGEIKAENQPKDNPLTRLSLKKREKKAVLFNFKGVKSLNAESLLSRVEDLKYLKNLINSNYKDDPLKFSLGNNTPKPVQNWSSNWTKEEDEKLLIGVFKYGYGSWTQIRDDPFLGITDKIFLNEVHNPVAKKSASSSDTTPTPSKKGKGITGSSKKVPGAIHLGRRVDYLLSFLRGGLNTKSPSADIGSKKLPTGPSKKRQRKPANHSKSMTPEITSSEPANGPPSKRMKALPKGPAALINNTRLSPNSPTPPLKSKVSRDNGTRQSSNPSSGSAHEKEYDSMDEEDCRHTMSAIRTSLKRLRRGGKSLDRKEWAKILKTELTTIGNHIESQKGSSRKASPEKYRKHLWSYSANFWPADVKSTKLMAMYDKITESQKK

| Structure (SMILES) | Percent Effect [1] | Percent Effect [2] | Percent Effect [3] | Percent Effect [4] | Percent Effect (Trypanosoma cruzi) | Percent Effect [5] | Percent Effect [6] | Percent Effect (Homo sapiens) | Percent Effect [7] | Percent Effect [8] | Percent Effect [9] |
| --- | --- | --- | --- | --- | --- | --- | --- | --- | --- | --- | --- |
| Cn1nc(C2CCN(C(=O)Cc3cccc(F)c3)CC2)c2cccnc21 | -2.77% | -6.76% | 12.2% | 3.61% | 4.35% | -0.232% | 6.71% | 14.9% | 1.07% | 6.49% | -3.75% |
| CNC(=O)[C@H]1C[C@@H]2CN(C(=O)c3ccco3)C[C@@H]2N1S(C)(=O)=O | -2.51% | 13.3% | -0.761% | -3.21% | 3.48% | 90.5% | 12.7% | -4.85% | 6.25% | 17.5% | -6.67% |
| CN(C)c1cc(CNC(=O)c2cn(-c3ccc(F)cc3)nn2)ccn1 | -5.01% | 10.4% | 1.52% | 2.16% | 0.686% | 3.58% | 14.2% | 11.3% | 7.62% | 21.2% | -6.24% |
| Cc1cccc(-c2ccc(C(=O)NCC3CCOC3)c(=O)[nH]2)c1 (stereo unspecified) | -2.02% | 10.8% | -7.21% | 7.34% | -0.472% | -4.41% | -0.18% | 12.2% | 5.42% | 11.1% | -8.03% |
| CCN(C(=O)CS(=O)(=O)Cc1cc(Cl)c2c(c1)OCCCO2)C1CC1 | 2.17% | 5.06% | -1.41% | -13.2% | -7.84% | 5.32% | 7.62% | 8.01% | 3.45% | 16.5% | -6.8% |
| Cc1occc1C(=O)N1CCc2ncnc(-c3cnn(C)c3)c2CC1 | -2.67% | -5.41% | -4.37% | 0.728% | 6.75% | -1.24% | 4.21% | 4.88% | 1.07% | 3.7% | -4.52% |
| Cc1noc(C(C)C)c1C(=O)NS(=O)(=O)c1ccc2c(c1)OCCCO2 | -0.953% | 2.63% | 4.57% | 1.83% | 4.19% | -3.55% | 6.23% | 24.3% | 0% | 5.2% | 15.4% |
| COc1cccc(COCC(=O)N2CCCC(c3cc(C)[nH]n3)C2)c1 (stereo unspecified) | -3.58% | 13.5% | -9.62% | 3.3% | -2.92% | -0.401% | 2.7% | 10.1% | 11.3% | 16.1% | -4.89% |
| CCC(=O)N1CC[C@@H](c2ccc3ccccc3c2)[C@H](O)C1 | -3.58% | 8% | -2.44% | 14.3% | 5.94% | 24% | 16.2% | 11.8% | 4.92% | 11.1% | -8.24% |
| CC(C)(O)CN1CCN(C(=O)c2cc3ccccc3c(=O)[nH]2)CC1 | 0.132% | 2.63% | 5.98% | -1.12% | -3.6% | -2.37% | 7.57% | -8.77% | 7.45% | 13% | -5.58% |
| O=C(CCc1ccc(Cl)s1)N1CCCC(n2cncn2)C1 (stereo unspecified) | -2.21% | -2.53% | 3.52% | 6.43% | -0.0944% | 5.32% | -3.36% | -2.4% | 0.493% | -1.27% | 0.688% |
